HCMV antiviral: blocks human cytomegalovirus replication. HFF cells, HCMV-luciferase reporter, 72 h; hits give low values. 410,000 tested, 4.5% active. activity change, negative = inhibition, % at 57.5 µM; in the data active = activity change below about -60%; inconclusive = no clear call, values can overlap the other calls; inactive = above about -39%
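HFF cells seeded 16 h at 37C, treated with compounds, infected with luciferase-reporter HCMV at MOI 1 PFU/cell; luciferase read at 72 h post infection, normalized to buffer-only and Salinomycin controls.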
FMDV antiviral: antivirals against foot and mouth disease virus. FMDV antiviral cell-based qHTS. 410,000 tested, 1.2% active. AID 1159524. Potency, µM (top dose mostly 57.9 µM), inactives show top-dose activity change, negative = inhibition, usual class: inhibitors; calls by dose curve; tested in HEK293T cells; also: read-out not given here; potency is read from the fitted curve at half-maximal effect; nearly all actives have a fitted effect of over 45% in size
MARV entry inh: blocks Marburg virus binding to or entry into cells | 300,000 tested, 1.8% active | Potency, µM (doses to about 37.8 µM), for the others: at the highest dose activity change, negative = inhibition, actives largely listed as inhibitors | Marburg virus pseudotyped entry inhibition, cell reporter; calls by dose curve; tested in HEK293 cells; also: potency is read from the fitted curve at half-maximal effect
Lassa entry inh: inhibitors of Lassa virus binding or cell entry; 300,000 tested, 1.2% active; Lassa virus pseudotype entry inhibition, cell reporter; Potency, µM (series often up to 37.9 µM), for inactives: at the top dose activity change, negative = inhibition, most hits filed as inhibitors; calls by dose curve; tested in HEK293 cells; also: potency is read from the fitted curve at half-maximal effect; nearly all actives have a fitted effect of over 50% in size
An asterisk follows results filed as active; u = inconclusive; x = no result shown; + = active, no number; [ ] = dose if it differs, or a comment. This is a sample that favours compounds with a hit; in the whole collection about 6.2% have one here. % is scaled to controls: 0 for no effect and ±100 for the full control effect.

SMILES	HCMV antiviral	FMDV antiviral	MARV entry inh	Lassa entry inh
CCOC(=O)C1(C)NC(c2ccco2)C2C(=O)N(c3ccc(C)cc3)C(=O)C21 (stereo not given)	5	7%	2%[46.1 µM]	-9%
O=C(c1ccccc1)N1CCN(c2nc3ccc([N+](=O)[O-])cc3s2)CC1	-67*	u	x	x
CN(C)c1ccc(/C=C(\C#N)c2ccccn2)cc1	-84*	u	1.2µM*	1.4µM*
Cc1cc(NC(=O)C2CC(c3cccc(Br)c3)=NO2)no1 (stereo not given)	45	x	-15%	3%
O=C(NCc1cccnc1)Nc1cccc(C(F)(F)F)c1	-70*	6%	-3%[46.1 µM]	20%[46.1 µM]
CN(Cc1ccccc1)C(=O)c1ncn(Cc2ccccc2)c1C(=O)N(C)Cc1ccccc1	-17	-19%	x	x
COc1ccccc1C(=O)Nc1c(C)cc(Br)cc1C	-61*	-2%	x	x
CN(C)S(=O)(=O)c1ccc(Nc2nc(C3CC3)nc3c2nnn3Cc2ccccc2Cl)cc1	-79*	5µM*	-34%	u
O=C(NCCCn1ccnc1)c1ccc(NS(=O)(=O)c2ccc(Cl)c(Cl)c2)cc1	-23	-10%	u	-30%
COc1ccc(N2C(=O)CC(c3ccccc3)C2=O)cc1 (stereo not given)	3	-11%	2%	-5%
CCCCOC(=O)c1cccc(NC(=O)CCC(=O)O)c1	21	10%	3%	23%
C[n+]1cc[nH]c1SCC(=O)c1ccc(Cl)cc1	35	34%	u	u
CC(=O)N1c2ccc(S(=O)(=O)N3CCC(C(=O)Nc4cccc(F)c4)CC3)cc2CC1C (stereo not given)	-61*	u	-2%[46.1 µM]	4%[46.1 µM]
COc1ccc(C(=O)Nc2cc(C(F)(F)F)ccc2-n2cnc3ccccc32)cc1	-73*	15%	u	0%
CC(C)n1cnc2c(NCc3ccccc3)cc(N[C@H](C)CO)cc21	x	8.9µM*	x	x
CS(=O)(=O)Nc1cccc(NC(=O)C2Cc3c(-c4cccc(F)c4)ccnc3O2)c1 (stereo not given)	-78*	-1%	x	x
Nc1ccc(N2CCN(c3ncc(C(F)(F)F)cc3Cl)CC2)c(C(F)(F)F)c1	-104*	u	6%[46.1 µM]	-1%[46.1 µM]
CN(Cc1ccccc1)C(NC(=O)c1ccccc1)C(Cl)(Cl)Cl (stereo not given)	-30	-21%	-28%	21µM*
Cc1nn(-c2ncc(C(F)(F)F)cc2Cl)c(=O)n1-c1c(F)cccc1F	-21	10%	x	x
CCC(C)(C)c1ccc(OCCCC[n+]2cccc(C)c2)c(C(C)(C)CC)c1	-101*	32µM*	u	u
COc1ccc(NC(=O)CSc2oc(-c3ccc(C)cc3)nc2S(=O)(=O)c2ccc(C)cc2)c(OC)c1	-8	7%	-3%[46.1 µM]	u
O=C(O)Cc1nn(Cc2ccc(Cl)cc2)c(=O)c2ccccc12	-69*	-8%	u	-10%
COc1ccc(N(Cc2ccccc2)C(=O)c2nc(S(C)(=O)=O)ncc2Cl)cc1	-101*	18µM*	2%[46.1 µM]	u
CCCCN(C(=O)c1cccc(S(=O)(=O)N2CCCC2)c1)c1c(N)n(CCC)c(=O)[nH]c1=O	4	-16%	x	x
O=C(O)c1cccc(S(=O)(=O)Nc2ccc3[nH]c(=O)[nH]c3c2)c1	-25	-8%	-7%[46.1 µM]	18%
SMILES	HCMV antiviral	FMDV antiviral	MARV entry inh	Lassa entry inh
Cc1cccc(C)c1OCc1nnc(NC(=O)CSc2ccc(Cl)cc2)s1	0	-9%	u	-13%
COc1ccc(C(=O)N(Cc2ccccc2)c2cccc(C)c2)cc1	-60*	31%	x	x
COc1cc2[nH]c(=O)n(CCCCCC(=O)N3CC=C(c4ccccc4)CC3)c(=O)c2cc1OC	-30	u	8.9µM*	u
Cc1nc2ccccc2n1Cc1ccc(Cl)cc1	-89*	u	x	x
COc1ccccc1N(C)S(=O)(=O)c1ccc(C(=O)Nc2nc(C)cs2)cc1	-18	28µM*	16µM*	u
CC1CCCN(c2ncnc3c2cnn3-c2ccc(Cl)cc2)C1 (stereo not given)	-98*	25µM*	x	x
Cc1nn(-c2ccccc2)c(C)c1/C=N/NC(=O)c1cc(-c2cccc3ccccc23)n[nH]1	-3	-18%	u	u
CC(=O)c1cccc(OCC(=O)c2cc(C)n(-c3cc(C)on3)c2C)c1	-3	22µM*	-29%	-43%
O=[N+]([O-])/C=C/c1cn(Cc2ccc(F)cc2)c2ccccc12	u	u	7.3µM*	u
O=C(CCCCCn1c(=O)[nH]c2ccccc2c1=O)N1CCN(Cc2ccc3c(c2)OCO3)CC1	-19	u	u	16µM*
C[C@@H](NC(=O)c1ncn2c1c(=O)[nH]c1cccnc12)c1ccccc1	15	-13%	x	x
Cc1cccc(OCC(=O)OCC(=O)N2CCCc3ccccc32)c1C	-1	-12%	x	x
CC1NC(=O)NC1CCCCCC(=O)Nc1ccc(F)cc1 (stereo not given)	23	-3%	u	1%
Cc1ccc(-c2n[nH]c(=S)n2/N=C/c2ccc(C)o2)cc1	-4	-15%	30%	u
CCOC(=O)c1ccc(NC(=O)Nc2nncs2)cc1	-75*	u	x	x
CC(C)=CC(=O)Nc1cccc(S(=O)(=O)NC2=NCCCCC2)c1	4	10%	x	x
CC(=O)N1CCN(c2ccnc3cc(Cl)ccc23)CC1	u	-13%	0%[46.1 µM]	17%[46.1 µM]
COc1ccc(Cn2c(-c3ccc(Br)cc3)c[n+]3ccccc23)cc1	-97*	4%	x	x
COc1ccc(/C=C(\C#N)C(=O)NCCc2ccccc2)cc1OCc1ccccc1	-14	-19%	11µM*	u
COc1cc(NC(=O)CN2C(=O)CN(C)C2=O)c(C)cc1[N+](=O)[O-]	-2	3%	u	u
COc1ccccc1NC(=O)COC(=O)c1cc(C)oc1C	-79*	-4%	1%[46.1 µM]	0%[46.1 µM]
CC(=O)N/C(=C\c1ccccc1)C(=O)OCC(=O)c1c(N)n(CC(C)C)c(=O)n(C)c1=O	-2	-3%	-17%	14%[46.1 µM]
Cc1cc(C(=O)CCl)c(C)n1CCc1ccccc1	-100*	28µM*	u	u
CCC/C(=N\NC(=O)CCC(=O)NCc1ccccc1)c1ccccc1	0	-12%	u	4µM*
Cc1ccc(C(=O)Nc2cccnc2)cc1NC(=O)c1ccco1	3	11%	0%	7%
SMILES	HCMV antiviral	FMDV antiviral	MARV entry inh	Lassa entry inh
COc1ccc(CNc2cccc3[nH]c(C(F)(F)F)nc23)cc1	-28	-25%	-18%[46.1 µM]	20%[46.1 µM]
OC[C@@H]1CN(Cc2ccc(-c3ccccc3)cc2)C[C@H](n2cnc3c(NC4CCC4)ncnc32)O1	-88*	18µM*	x	x
Cc1cc(N2CCN(c3cccc(C(F)(F)F)c3)CC2)n2ncnc2n1	-17	0%	-27%	-27%
O=C(Nc1ccccc1N1CCOCC1)c1ccc(N2CCOCC2)c([N+](=O)[O-])c1	0	-7%	-3%[46.1 µM]	-21%[46.1 µM]
Nc1nc(SCC(=O)Nc2cccc(F)c2)n[nH]1	-100*	-6%	x	x
C[C@H](CO)N1C[C@H](C)[C@H](CN(C)S(=O)(=O)c2cccc(C#N)c2)OCc2cnnn2CCCC1=O	18	-24%	x	x
CC1CCN(C(=O)C2CCCN(S(=O)(=O)c3cccc4nsnc34)C2)CC1 (stereo not given)	-28	-10%	13%[46.1 µM]	14%[46.1 µM]
O=C(CSc1nc2ccccc2[nH]1)Nc1c(F)c(F)c(F)c(F)c1F	24	9%	x	x
COC(=O)c1nc(NC(=O)C(C)(C)C)n[nH]1	33	x	9%	13%
CN(C)c1ccc(/C=C2/C(=O)Nc3ccccc32)cc1	x	-14%	2µM*	x

Screens: PubChem BioAssay, National Center for Advancing Translational Sciences (NCATS)
